Assay results from PubChem BioAssay.

assay: binders from COS7 lysate, DM2A8 probe, primary screen, torsin A project, cell lysate, small-molecule microarray, fluorescence 635/667 (AID 1065); conditions: higher = more signal, COS7 lysate expressing mutant human TOR1A

Compound | composite z-score
CO[C@@H]1COC(=O)CC=C[C@@H](C)[C@H](OC)COC(=O)CC=C[C@H]1C | 1.22
O=C1O[C@H](c2ccccc2)[C@H](c2ccccc2)N2[C@H]1[C@@H](C(=O)Nc1nc3ccccc3s1)[C@]1(C(=O)Nc3ccc(C#CC4(O)CCCCCC4)cc31)[C@H]2c1ccc(O)cc1 | -0.0427
O=C1O[C@@H](c2ccccc2)[C@@H](c2ccccc2)N2[C@@H](c3ccccc3OCCO)[C@]3(C(=O)Nc4ccc(C#CC5=CCCCC5)cc43)[C@@H](C(=O)O)[C@H]12 | 0.416
O=C1O[C@@H](c2ccccc2)[C@@H](c2ccccc2)N2[C@@H](c3ccc(O)cc3)[C@]3(C(=O)Nc4ccccc43)[C@@H](C(=O)N3CCN(c4ncccn4)CC3)[C@H]12 | 0.637
C[N+](C)(C)CCCCNC(=O)[C@@H]1C[C@@H]2C(=O)N3CCC[C@H]3C(=O)N2[C@@H]1c1cccc(OCCO)c1 | 1.3
C=CC[C@@]1(C(=O)N2CCOCC2)N=C(c2ccc(OCCCO)cc2)O[C@@H]1c1ccccc1 | 1.2
CCC#CCN(Cc1ccccc1Br)[C@H](/C=C/c1ccccc1)[C@@H](O)Cc1ccccc1 | -0.387
O=C(NCc1ccccc1)c1ccc(Br)cc1[N+](=O)[O-] | 0.13
CC(C)N1CC=CC23O[C@@H]4/C=C\CCCOC(=O)C4[C@H]2C(=O)N(CCCCCO)[C@@H]3C1=O (stereo not given in full) | 2.29
O=C1OCC=C[C@H]2OC34C=CCN(Cc5ccccc5)C(=O)[C@H]3N(CCO)C(=O)[C@@H]4[C@@H]12 (stereo not given in full) | -0.0397
O=C1O[C@H](c2ccccc2)[C@H](c2ccccc2)N2[C@H]1[C@@H](C(=O)NC[C@H](O)c1ccccc1)[C@]1(C(=O)Nc3ccc(C#CC4=CCCCC4)cc31)[C@H]2c1ccc(OCCO)cc1 | 0.21
COc1ccc(-c2ccccc2[C@@H]2N[C@H](C(=O)O)CC[C@H]2C)cc1 | -0.0323
CCOC(=O)C[C@H]1[C@H](OC(=O)c2cc3ccccc3oc2=O)[C@@H](NC(=O)C2CCCCC2)c2cc(OCCCO)ccc2N1C(=O)c1ccc2ccccc2n1 | 0.0931
NC(=O)NCC#Cc1ccc2c(c1)[C@]1(C(=O)N2)[C@H](C(=O)N2CCCCCCC2)[C@H]2C(=O)O[C@H](c3ccccc3)[C@H](c3ccccc3)N2[C@@H]1c1ccccc1OCCO | 2.03
Cc1ccc(N2C(=O)c3ccccc3[C@@H](C(=O)NCc3ccccc3)[C@@H]2c2ccc(CO)cc2)nc1 | 0.205
COC(=O)C(CC#Cc1ccc2c(c1)[C@]1(C(=O)N2)[C@H](C(=O)N2CCCCCCC2)[C@H]2C(=O)O[C@H](c3ccccc3)[C@H](c3ccccc3)N2[C@@H]1c1ccc(O)cc1)C(=O)OC | -1.17
COc1ccc([Si](C)(C)[C@@H]2[C@@H](CCO)O[C@]3(C(=O)N(Cc4ccc(NC(=O)[C@H](C)O)cc4)c4ccccc43)[C@H]2C)cc1 | 0.395
C=CCNC(=O)[C@@H]1[C@H]2C(=O)O[C@H](c3ccccc3)[C@H](c3ccccc3)N2[C@H](c2ccc(OCCO)cc2)[C@@]12C(=O)N(C(=O)OCCOC)c1ccc(C#CC3(O)CCCCCC3)cc12 | 1.16
CC1CC/C=C\[C@H]2OC34C=CCN(Cn5nnc6ccccc65)C(=O)[C@H]3N(C(C)CO)C(=O)[C@@H]4C2C(=O)O1 (stereo not given in full) | -1.38
COc1ccc([Si](C)(C)[C@H]2[C@H](CC(=O)N(CCO)Cc3ccccc3)O[C@@]3(C(=O)N(C)c4ccccc43)[C@@H]2C)cc1 | 0.919
CO[C@H]1COC(=O)[C@H](CCSC)NC(=O)CC=C[C@@H](C)COC(=O)[C@@H](OCc2ccccc2)C=C[C@@H]1C | 2.45
C=CCOC(=O)[C@@H]1[C@H]2C(=O)O[C@H](c3ccccc3)[C@H](c3ccccc3)N2[C@H](c2ccc(OCCOC(=O)[C@H]3C[C@H]4C(=O)N[C@@H](CCCCNC(C)=O)C(=O)N4[C@H]3c3ccc(O)cc3)cc2)[C@@]12C(=O)Nc1ccc(I)cc12 | 0.242
O=[N+]([O-])c1ccc(C[n+]2ccc3ccc(O)cc3c2)o1 | 0.449
COCCOC(=O)N1C(=O)[C@@]2(c3cc(C#CC4=CCCCC4)ccc31)[C@H](C(=O)NC[C@H](O)c1ccccc1)[C@H]1C(=O)O[C@H](c3ccccc3)[C@H](c3ccccc3)N1[C@@H]2c1ccccc1OCCO | 0.333
CCOC(=O)C1=CC[C@@H](c2ccc(-c3ccc(OCc4ccccc4)cc3)c(OC)c2)N(S(=O)(=O)c2ccc(C)cc2)[C@H]1c1ccccc1 | 0.448
